In PubChem BioAssay (NCI):
This is part of a sample that, as a whole, favours compounds with a hit. Of some 83,000 tested, about 20% had one in any assay.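 Note: values are percent growth. 100 is the growth of untreated cells, values between 100 and 0 indicate rising inhibition; between -100 and 0 indicates cell death.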 Values without a mark were called inactive. Calls of active or inactive are those of the source. The calls were made as follows: active = growth percent below 10; inactive = the rest.

Tests used:
Test in all cases: NCI-60 one-dose screen, 48 h (100 = growth as untreated, 0 = no growth, -100 = all killed)
Conditions in all cases: 10 µM
OVCAR-8 ovarian = test system: OVCAR-8 ovarian
OVCAR-5 ovarian = test system: OVCAR-5 ovarian
OVCAR-4 ovarian = test system: OVCAR-4 ovarian
SK-OV-3 ovarian = test system: SK-OV-3 ovarian
IGROV1 ovarian = test system: IGROV1 ovarian
OVCAR-3 ovarian = test system: OVCAR-3 ovarian
HS 578T breast = test system: HS 578T breast
BT-549 breast = test system: BT-549 breast
MDA-MB-435 melanoma = test system: MDA-MB-435 melanoma
SW-620 colon = test system: SW-620 colon
MCF7 breast = test system: MCF7 breast
HCT-116 colon = test system: HCT-116 colon
HCC-2998 colon = test system: HCC-2998 colon
KM12 colon = test system: KM12 colon
T-47D breast = test system: T-47D breast
NCI/ADR-RES ovarian = test system: NCI/ADR-RES ovarian

Row | SMILES | growth (OVCAR-8 ovarian) [%] | growth (OVCAR-5 ovarian) [%] | growth (OVCAR-4 ovarian) [%] | growth (SK-OV-3 ovarian) | growth (IGROV1 ovarian) | growth (OVCAR-3 ovarian) | growth (HS 578T breast) | growth (BT-549 breast) [%] | growth (MDA-MB-435 melanoma) | growth (SW-620 colon) | growth (MCF7 breast) [%] | growth (HCT-116 colon) | growth (HCC-2998 colon) | growth (KM12 colon) | growth (T-47D breast) [%] | growth (NCI/ADR-RES ovarian)
1 | ClCC#CCSc1ncnc2c1ncn2CC#CCCl | 24.4 | 14.1 | 34.3 | 45.7% | 30.7% | -27.5% (active) | 107% | 27.5 | 0.673% (active) | 2.37% (active) | 20.2 | -49% (active) | -24.9% (active) | 6.96% (active) | – | –
2 | OCC1OC(n2cnc3c(N/N=C\c4ccccn4)ncnc32)C(O)C1O (stereo unspecified) | 23.2 | 43.3 | 21.6 | – | -6.53% (active) | 24.3% | 14.5% | 44.3 | 23.6% | 23.9% | 16.8 | 11.9% | 10.9% | 26.7% | 25.4 | –
3 | FC(F)(F)c1ccc(-c2cnc(Cl)nc2N2CCC3(CC2)OCCO3)cc1 | 95 | 92.9 | 89.9 | 88.9% | – | 96% | 105% | 97.1 | 101% | 103% | 98.9 | 82.7% | 102% | 96.3% | 88.8 | 87.4%
4 | CCOC(=O)C1CCc2c(ccc3ccccc23)N1CCC#N (stereo unspecified) | 107 | 107 | – | – | 93.5% | 115% | 99.9% | 96 | 35.6% | 91.9% | 85.9 | – | 93.5% | 94.9% | 97.5 | 82%
5 | COc1ccc(NC2=NC(C)(CO)CS2)cc1 (stereo unspecified) | 74.3 | 103 | 97.7 | 104% | 87.7% | 112% | 99.3% | 98.4 | 101% | 104% | 88.6 | 102% | 104% | 104% | – | 106%
6 | c1ccc(CO[C@H]2CO[C@H]3[C@@H]2OC[C@H]3OCc2ccccc2)cc1 | 107 | 99.6 | 111 | 96% | – | 111% | 109% | 104 | 115% | 107% | 101 | 105% | 98% | 103% | 93.7 | 106%
7 | CN1CCCNc2c(c(=O)c2=O)NCCCN(C)CCCNc2c(c(=O)c2=O)NCCCN(C)CCCNc2c(c(=O)c2=O)NCCCN(C)CCCNc2c(c(=O)c2=O)NCCCN(C)CCCNc2c(c(=O)c2=O)NCCCN(C)CCCNc2c(c(=O)c2=O)NCCCN(C)CCCNc2c(c(=O)c2=O)NCCC1 | 18.9 | 99.6 | 66.5 | – | 47.6% | 35.9% | 85% | 67.1 | 21.1% | 41% | 74.1 | – | 70.6% | 34.9% | 14.7 | 64.9%
8 | COc1cc(C)ccc1C(=O)c1ccc(C)cc1OC | 23.9 | 46.8 | 63.1 | 17.1% | 37.2% | -39.2% (active) | -12.6% (active) | – | -69.8% (active) | 10.1% | 21.1 | – | 40% | 22.1% | 50.6 | -2.71% (active)
9 | CCCN(CCC)CCC(O)c1cc2c(c3ccccc13)CCCC2 (stereo unspecified) | 102 | 84.9 | 103 | 90.1% | 77.8% | – | 88% | 92.5 | 97.7% | 94.1% | 82.4 | 70.3% | 87.6% | 101% | 68.9 | 83.3%
10 | Nc1ccc2c(c1)Cc1cc(N)c(Br)cc1-2 | 102 | 113 | – | 101% | 116% | 115% | 76.7% | – | 102% | 108% | 51.4 | 101% | 80.8% | 99.6% | 78.5 | 90.2%
11 | O=C1NC(=O)N(Cc2ccccc2)CC1Br (stereo unspecified) | 61.9 | 85.3 | 77.7 | – | – | 92.9% | 114% | 94.5 | 62.9% | 51.7% | 56.6 | 28.1% | 95.4% | 106% | 57 | 56.6%
12 | COC(=O)[C@@H]1[C@H](O)[C@H](C)[C@H](O)[C@@](C)(O)/C=C\C=C(C)C(=O)Nc2c(C)c(OC(C)=O)c3c(c2O)C(=O)C(C)=C2OCOC(=C23)C(C)=C[C@@](C)(O)[C@H](O)[C@@H](C)[C@H]1OC(C)=O | – | 97.7 | 117 | 117% | 88.4% | 112% | 110% | 105 | 105% | 124% | 114 | 114% | 120% | 112% | 102 | 114%
13 | COc1ccc(OC)c(/C=C/c2nc(SC)n(-c3ccc(Cl)cc3)n2)c1 | 78.5 | 112 | 70 | 83.8% | 61.8% | – | 91.2% | 80 | 8.73% (active) | 77.4% | 46.7 | 59.8% | 69.6% | 53.1% | 42.8 | –
14 | CC(C)=NNc1ncnc2c1ncn2C1OC(CO)C(O)C1O (stereo unspecified) | 25.7 | 49.2 | 26.4 | 4.34% (active) | 64.5% | 3.84% (active) | -2.14% (active) | 43 | 18% | 9.33% (active) | 12.2 | 1.45% (active) | -10.2% (active) | 2.36% (active) | 19.2 | –
